The record followed here is PubChem BioAssay (EPA / NIEHS).

A short description of assay [1]: ATG_CRE_CIS: Attagene CIS-FACTORIAL HepG2 Assay for human cAMP Responsive Element (CRE) binding protein 3 (AID 2282926). Particulars: HepG2 CRE cis-reporter, Attagene multiplexed mRNA; actives raise or lower the signal. The procedure, abridged:
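Cells carrying cis-regulated reporter constructs respond through their own endogenous factors. After 24 h treatment, RNA is reverse-transcribed, amplified, labelled and sized by capillary electrophoresis; up- and down-regulation are both scored against vehicle.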

A short description of assay [2]: ATG_CMV_CIS: Attagene CIS-FACTORIAL HepG2 Assay for human CMV (Internal Marker) (AID 2282928).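 Also: endpoint acts as a background internal control marker rather than a target.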 The settings on record: HepG2 CMV promoter reporter, transcription factor profiling; actives raise or lower the signal. The method in brief: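 Reporter transcripts from transfected HepG2 cells are isolated after 24 h of chemical dosing, reverse-transcribed and amplified. Fragments labeled with 6-FAM are cut with HpaI and quantified by capillary electrophoresis; DMSO defines baseline.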

Assay [3] can be described thus: ATG_DR4_LXR_CIS: Attagene CIS-FACTORIAL HepG2 Assay for human Liver X Receptor (LXR), DR4 submotif (AID 2282929). The settings on record: HepG2 Attagene DR4 cis-reporter, mRNA transcription; actives raise or lower the signal. The method in brief: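 Endogenous factor activity at a DR4 cis-element is read as reporter mRNA in transiently transfected HepG2 cells. Exposure lasts 24 h; transcripts are amplified, fluorescently labelled and sized by capillary electrophoresis, with DMSO as baseline.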

Assay [4] concerns the target Aryl hydrocarbon receptor (Homo sapiens) (UniProt P35869). Put plainly: ATG_Ahr_CIS: Attagene CIS-FACTORIAL HepG2 Assay for human Aryl Hydrocarbon Receptor (Ahr) (AID 2282930). Particulars: HepG2 AhR cis-factorial reporter transcription; actives raise or lower the signal. The procedure, abridged: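 Read-out: reporter mRNA quantified by RT-PCR with fluorescent primer extension and capillary electrophoresis. Human HepG2 liver cells carried transfected cis-promoter reporter units and were exposed to chemical for 24 h; gain or loss fitted relative to DMSO.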

A short description of assay [5]: ATG_BRE_CIS: Attagene CIS-FACTORIAL HepG2 Assay for human Bone Morphogenetic Protein (BMP) Response Element (BRE) (AID 2282933). Particulars: HepG2 BMP response element reporter, Attagene transcription factor profiling; actives raise or lower the signal. The procedure, abridged:
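After a 24 h chemical treatment, transiently transfected HepG2 cells were lysed for RNA; reporter transcripts were quantified by fluorescent RT-PCR and capillary electrophoresis, normalised to DMSO.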

Assay [6] addresses Retinoic acid receptor alpha (Homo sapiens) (UniProt P10276). As to the kind of experiment: ATG_DR5_RAR_CIS: Attagene CIS-FACTORIAL HepG2 Assay for human Retinoic Acid Receptor Alpha (RARE), DR5 submotif (AID 2282934). Particulars: HepG2 Attagene cis-factorial RARE DR5 reporter, mRNA; actives raise or lower the signal. The method in brief:
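Read-out: DR5-driven reporter transcript measured by RT-PCR, 6-FAM primer extension, HpaI digest and capillary electrophoresis. Human HepG2 liver cells carry transiently transfected cis-element reporter constructs; dosing lasts 24 h. Gain or loss of signal fitted against DMSO baseline.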

Assay [7] deals with Transcription factor E2F1 (Homo sapiens) (UniProt Q01094). Put plainly: ATG_E2F_CIS: Attagene CIS-FACTORIAL HepG2 Assay for human E2F Transcription Factor 1 (AID 2282935). The settings on record: HepG2 Attagene cis-reporter, E2F reporter RNA transcripts; actives raise or lower the signal. The method in brief: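 Liver-derived HepG2 cells expressing transfected promoter-driven reporter units received test chemical for 24 hours. Signal gains or losses were fitted bidirectionally against DMSO.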

A short description of assay [8]: ATG_E_Box_CIS: Attagene CIS-FACTORIAL HepG2 Assay for human Enhancer Box (E-box) (AID 2282936). Particulars: HepG2 E-box cis-reporter transcription, actives raise or lower the signal. The procedure, abridged:
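In this cell-based setup, HepG2 cells bearing transfected promoter-driven reporter units were exposed to chemicals for 24 h; reporter transcripts were amplified, 6-FAM-labelled, cut with HpaI and sized by capillary electrophoresis.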

Assay [9] is described as follows: ATG_M_61_CIS: Attagene CIS-FACTORIAL HepG2 Assay for M61 Transcription Factor (Internal Marker) (AID 2282937). The settings on record: HepG2 Attagene CIS-FACTORIAL M61 internal marker reporter; actives raise or lower the signal. The procedure, abridged:
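This endpoint serves as an internal background control within a multiplexed HepG2 cis-reporter panel. Cells are exposed for 24 h; reporter mRNA is amplified, fluorescently labelled and sized by capillary electrophoresis, with DMSO as negative control.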

A short description of assay [10]: ATG_EGR_CIS: Attagene CIS-FACTORIAL HepG2 Assay for human Early Growth Response 1 (EGR1) (AID 2282938). The settings on record: HepG2 Attagene CIS-FACTORIAL EGR reporter mRNA; actives raise or lower the signal. The procedure, abridged: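 HepG2, transient MRTU transfection (cis promoters), 24 h compound. RNA → RT (oligo-dT) → PCR → 6-FAM labelling → HpaI cut → CE fluorescence. Bidirectional fit, DMSO baseline.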

The nature of assay [11]: ATG_M_19_CIS: Attagene CIS-FACTORIAL HepG2 Assay for M19 Transcription Factor (Internal Marker) (AID 2282939). The settings on record: HepG2 Attagene CIS-FACTORIAL M19 internal marker reporter; actives raise or lower the signal. The method in brief:
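In this multiplexed cell assay, transiently transfected HepG2 reporter units report endogenous transcription-factor activity; after 24 hours of treatment, labelled reporter cDNA fragments are quantified by capillary electrophoresis and fitted bidirectionally against DMSO.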

Assay [12] can be described thus: ATG_ERE_CIS: Attagene CIS-FACTORIAL HepG2 Assay for Estrogen Response Element (ERE) (AID 2282940). The settings on record: HepG2 ERE cis-reporter, Attagene RNA transcript; actives raise or lower the signal. The method in brief:
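Measuring endogenous transcription factor output, the assay doses transfected HepG2 cells for 24 hours and quantifies reporter transcripts by fluorescent RT-PCR and capillary electrophoresis, with DMSO as baseline.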

The nature of assay [13]: ATG_Ets_CIS: Attagene CIS-FACTORIAL HepG2 Assay for human Erythroblast Transformation Specific (ETS) (AID 2282941). The settings on record: HepG2 ETS cis-reporter transcription, actives raise or lower the signal. The procedure, abridged: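 Bidirectional fit versus DMSO of reporter mRNA signal, detected by RT-PCR and capillary electrophoresis in HepG2 cells transiently transfected with cis-element reporters and dosed 24 h.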

Assay [14] deals with Hepatocyte nuclear factor 3-beta (Homo sapiens) (UniProt Q9Y261). As to the kind of experiment: ATG_FoxA2_CIS: Attagene CIS-FACTORIAL HepG2 Assay for human Forkhead box A2 (FOXA2) (AID 2282942). The settings on record: HepG2 cis-reporter transcription factor activity, 24 h; actives raise or lower the signal. The method in brief:
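Cells: HepG2, transient multiplex reporter transfection. Exposure 24 h. Detection: reporter-specific RT-PCR, fluorescent labelling, restriction digest, capillary electrophoresis. Analysis: bidirectional curve fit, DMSO as negative control.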

Assay [15] is described as follows: ATG_FoxO_CIS: Attagene CIS-FACTORIAL HepG2 Assay for human Forkhead box O (FoxO) (AID 2282943). The settings on record: HepG2 Attagene cis-reporter, FoxO element, mRNA; actives raise or lower the signal. The method in brief: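 Read-out: fluorescence of 6-FAM-labelled reporter cDNA fragments resolved by capillary electrophoresis. Transiently transfected HepG2 cells were dosed for 24 h; activity fitted in both directions relative to DMSO controls.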

Assay [16] can be described thus: ATG_GATA_CIS: Attagene CIS-FACTORIAL HepG2 Assay for human GATA Binding Protein (AID 2282944). The settings on record: HepG2 GATA cis-element reporter, Attagene multiplex mRNA; actives raise or lower the signal. The method in brief: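 Measures endogenous transcription factor-driven reporter mRNA in HepG2 cells transiently carrying cis-regulated constructs. 24 h dosing; RNA via oligo(dT) reverse transcription, PCR, HpaI digestion, capillary electrophoresis; fitted relative to DMSO.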

The nature of assay [17]: ATG_GLI_CIS: Attagene CIS-FACTORIAL HepG2 Assay for human Zinc Finger Protein GLI1 (AID 2282945). The settings on record: HepG2, Attagene cis-factorial reporter mRNA, GLI element; actives raise or lower the signal. The method in brief:
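Transiently transfected HepG2 cells report endogenous transcription factor activity via cis-element-driven reporter units. After 24 h compound exposure, reporter mRNA was measured by RT-PCR with capillary electrophoresis; bidirectional fitting against DMSO baseline.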

A short description of assay [18]: ATG_AP_1_CIS: Attagene CIS-FACTORIAL HepG2 Assay for human Activator Protein 1 (AP-1) (AID 2282931). The settings on record: HepG2 Attagene cis-factorial AP-1 reporter mRNA; actives raise or lower the signal. The procedure, abridged:
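Fluorescence of labelled PCR fragments separated by capillary electrophoresis gives reporter mRNA levels. HepG2 with transfected cis-regulated reporter units, 24 h exposure; DMSO serves as baseline for bidirectional curve fits.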

Assay [19] is described as follows: ATG_AP_2_CIS: Attagene CIS-FACTORIAL HepG2 Assay for human Activator Protein 2 (AP-2) (AID 2282932). Particulars: HepG2 AP-2 cis-reporter, Attagene transcription factor profiling; actives raise or lower the signal. The method in brief:
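Liver-derived HepG2 line, cis-reporter system measuring endogenous factors; 24 h dosing; reporter mRNA detected by fluorescent RT-PCR and capillary electrophoresis.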

The source made the active and inactive calls. The calls were made as follows: active = hit-call score of the fitted dose curve at least 0.9, where 1 is the maximum; inactive = score below 0.9.

Sequence of Aryl hydrocarbon receptor (Homo sapiens) (P35869 whole entry, looked up): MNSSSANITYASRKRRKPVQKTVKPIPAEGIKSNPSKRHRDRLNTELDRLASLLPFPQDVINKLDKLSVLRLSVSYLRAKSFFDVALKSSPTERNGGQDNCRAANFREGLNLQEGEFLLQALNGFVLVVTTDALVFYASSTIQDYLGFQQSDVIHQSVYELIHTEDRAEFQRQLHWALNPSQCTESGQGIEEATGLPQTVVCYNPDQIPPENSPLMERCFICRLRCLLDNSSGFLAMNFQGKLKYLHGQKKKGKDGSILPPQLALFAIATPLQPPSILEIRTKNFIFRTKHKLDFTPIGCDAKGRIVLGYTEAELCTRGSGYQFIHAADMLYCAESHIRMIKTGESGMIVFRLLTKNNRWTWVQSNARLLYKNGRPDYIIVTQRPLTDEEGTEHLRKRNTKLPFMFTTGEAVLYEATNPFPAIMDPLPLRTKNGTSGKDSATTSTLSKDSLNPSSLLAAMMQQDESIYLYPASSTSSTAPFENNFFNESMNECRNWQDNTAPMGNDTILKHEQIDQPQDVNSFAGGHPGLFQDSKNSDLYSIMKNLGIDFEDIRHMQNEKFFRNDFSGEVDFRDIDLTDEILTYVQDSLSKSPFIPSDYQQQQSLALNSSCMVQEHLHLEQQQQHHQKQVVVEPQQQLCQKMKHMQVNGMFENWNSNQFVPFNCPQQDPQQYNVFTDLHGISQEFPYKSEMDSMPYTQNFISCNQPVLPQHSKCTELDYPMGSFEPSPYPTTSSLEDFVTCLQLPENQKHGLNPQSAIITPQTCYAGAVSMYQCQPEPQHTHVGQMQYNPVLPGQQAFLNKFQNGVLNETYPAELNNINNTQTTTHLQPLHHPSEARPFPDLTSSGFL
Sequence of Retinoic acid receptor alpha (Homo sapiens) (P10276 whole entry, looked up): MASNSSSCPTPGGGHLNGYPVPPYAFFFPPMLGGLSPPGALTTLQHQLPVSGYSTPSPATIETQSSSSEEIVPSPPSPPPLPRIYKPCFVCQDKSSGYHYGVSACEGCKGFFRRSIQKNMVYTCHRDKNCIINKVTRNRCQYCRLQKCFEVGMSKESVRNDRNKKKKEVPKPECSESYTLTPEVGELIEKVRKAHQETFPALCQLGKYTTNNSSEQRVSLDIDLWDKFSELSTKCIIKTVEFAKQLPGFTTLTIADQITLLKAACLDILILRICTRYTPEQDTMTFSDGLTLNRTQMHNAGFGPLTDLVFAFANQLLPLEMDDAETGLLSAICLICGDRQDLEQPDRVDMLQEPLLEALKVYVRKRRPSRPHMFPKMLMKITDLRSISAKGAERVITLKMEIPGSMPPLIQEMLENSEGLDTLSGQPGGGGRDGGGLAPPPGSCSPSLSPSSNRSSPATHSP
Sequence of Transcription factor E2F1 (Homo sapiens) (Q01094 whole entry, looked up): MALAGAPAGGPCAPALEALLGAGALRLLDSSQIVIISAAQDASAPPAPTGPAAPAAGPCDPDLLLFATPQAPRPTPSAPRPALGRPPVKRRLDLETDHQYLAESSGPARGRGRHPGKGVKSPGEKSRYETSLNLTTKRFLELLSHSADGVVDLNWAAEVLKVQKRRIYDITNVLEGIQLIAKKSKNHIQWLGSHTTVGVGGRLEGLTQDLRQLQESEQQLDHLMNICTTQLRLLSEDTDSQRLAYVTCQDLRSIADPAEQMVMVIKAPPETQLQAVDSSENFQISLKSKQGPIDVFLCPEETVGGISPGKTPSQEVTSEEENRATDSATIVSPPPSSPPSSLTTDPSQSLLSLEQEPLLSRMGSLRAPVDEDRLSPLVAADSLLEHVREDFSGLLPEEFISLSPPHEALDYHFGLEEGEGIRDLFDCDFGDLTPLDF
Sequence of Hepatocyte nuclear factor 3-beta (Homo sapiens) (Q9Y261 whole entry, looked up): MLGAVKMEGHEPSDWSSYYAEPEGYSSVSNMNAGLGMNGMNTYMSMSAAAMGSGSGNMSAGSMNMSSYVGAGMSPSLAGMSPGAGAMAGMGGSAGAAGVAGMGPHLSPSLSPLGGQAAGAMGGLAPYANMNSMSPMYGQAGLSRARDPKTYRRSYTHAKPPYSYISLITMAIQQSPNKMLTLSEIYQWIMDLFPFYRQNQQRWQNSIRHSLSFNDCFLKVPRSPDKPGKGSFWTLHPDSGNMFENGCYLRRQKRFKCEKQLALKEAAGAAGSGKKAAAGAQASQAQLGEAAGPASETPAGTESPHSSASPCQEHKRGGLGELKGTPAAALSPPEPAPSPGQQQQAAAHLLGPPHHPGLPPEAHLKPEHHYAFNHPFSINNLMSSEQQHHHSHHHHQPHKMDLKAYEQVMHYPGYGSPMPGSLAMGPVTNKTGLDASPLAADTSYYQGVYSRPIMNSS

Regarding `O=C(Oc1ccc(Br)cc1)N1CCN2CCC1CC2`, the outcome in [1], in assay [2], in [3], in [4], in [5] and in assay [6] was inactive. Further, the result in assay [7], in assay [8], in assay [9], in assay [10], in assay [11] and in assay [12] was inactive. The call in assay [13], in assay [14], in assay [15], in assay [16] and in assay [17] was inactive.
The AC50 is the concentration giving half of the maximal activity seen. Take `CN(C)[C@@H]1C(=O)C(C(N)=O)=C(O)[C@@]2(O)C(=O)C3=C(O)c4c(O)cccc4[C@@](C)(O)[C@H]3C[C@@H]12`: the molecule was called inactive in assay [1], in assay [3], in assay [4], in assay [5], in assay [7] and in [8]. Moreover, the molecule was classed as inactive in [9], in assay [10], in assay [11], in [13], in assay [14] and in [15]. In addition, the molecule was called inactive in assay [16] and in assay [17]. The AC50 in assay [2] was 137 µM (active).
For `CC(C)(C)OOC(C)(C)CCC(C)(C)OOC(C)(C)C`, the outcome in assay [1], in assay [6], in assay [7], in assay [8], in assay [9] and in [10] was inactive. Also, the molecule was called inactive in [11], in [13], in assay [14], in [15], in assay [16] and in [17]. For the same molecule, the AC50 in assay [2] is 90.1 µM (active); in [3], 100 µM (active); in assay [18], 100 µM (active); in [5], 161 µM (active).
`Nc1ccc([N+](=O)[O-])cc1`: the result in assay [1], in assay [2], in assay [3], in [19], in assay [5] and in assay [7] was inactive. Besides, the outcome in assay [8], in assay [9], in assay [10], in assay [11], in [13] and in assay [14] was inactive. The molecule was called inactive in [15], in [16] and in assay [17].
On to `O=C(Nc1ccccc1)c1ccccc1I`, for which the molecule was called inactive in assay [1], in [2], in assay [4], in assay [19], in assay [5] and in [6]. The call in [7], in assay [8], in assay [9], in [10], in [11] and in assay [13] was inactive. The result in assay [14], in [15], in assay [16] and in assay [17] was inactive. In addition, the AC50 in assay [3] was 157 µM (active); in [12], 30.3 µM (active).
With `CCCCOC(=O)c1ccccc1C(=O)OCc1ccccc1`, the molecule was classed as inactive in [1], in [2], in assay [3], in assay [4], in assay [18] and in [5]. The outcome in assay [6], in assay [7], in [8], in assay [9], in [10] and in [11] was inactive. The call in assay [13], in [14], in [15], in assay [16] and in assay [17] was inactive.
